In the supplement of paper PMC10849652:
Of roughly 8,800 targets only a part is listed; those with a hit were picked by preference. About 0.5% of all pairs of compound and target were hits. A number with no mark means an inactive call.

Compound: CC[C@@H]1C(=O)N(C)c2cnc(Nc3ccc(C(=O)NC4CCN(C)CC4)cc3OC)nc2N1C1CCCC1
Assay: log2 fold change, soluble protein after heating vs DMSO (PISA); higher = thermal stabilisation; K562 lysate, 10 uM; active = over 0.2 and 3.5 SD of the protein, either way, in both replicates (recomputed)
Method in brief: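 Following dounce homogenisation of K562 pellets in PBS pH 7.4 with 1 mM MgCl2, crude extract at 1 mg/mL protein was incubated for 30 min with 10 μM compound. Aliquots were then heated for 3 min over 48°C-58°C and pooled, NP-40 was added to 0.5% at 4°C, and soluble protein was recovered as the supernatant at 21,000xg for 90 min. Channel-sum-equalised TMTpro 16plex LC-MS/MS quantified this protein. Each value, from duplicates, is a log-two fold change in thermal stability relative to solvent controls.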

Sequence of UniProt O76041 (O76041 whole entry, looked up): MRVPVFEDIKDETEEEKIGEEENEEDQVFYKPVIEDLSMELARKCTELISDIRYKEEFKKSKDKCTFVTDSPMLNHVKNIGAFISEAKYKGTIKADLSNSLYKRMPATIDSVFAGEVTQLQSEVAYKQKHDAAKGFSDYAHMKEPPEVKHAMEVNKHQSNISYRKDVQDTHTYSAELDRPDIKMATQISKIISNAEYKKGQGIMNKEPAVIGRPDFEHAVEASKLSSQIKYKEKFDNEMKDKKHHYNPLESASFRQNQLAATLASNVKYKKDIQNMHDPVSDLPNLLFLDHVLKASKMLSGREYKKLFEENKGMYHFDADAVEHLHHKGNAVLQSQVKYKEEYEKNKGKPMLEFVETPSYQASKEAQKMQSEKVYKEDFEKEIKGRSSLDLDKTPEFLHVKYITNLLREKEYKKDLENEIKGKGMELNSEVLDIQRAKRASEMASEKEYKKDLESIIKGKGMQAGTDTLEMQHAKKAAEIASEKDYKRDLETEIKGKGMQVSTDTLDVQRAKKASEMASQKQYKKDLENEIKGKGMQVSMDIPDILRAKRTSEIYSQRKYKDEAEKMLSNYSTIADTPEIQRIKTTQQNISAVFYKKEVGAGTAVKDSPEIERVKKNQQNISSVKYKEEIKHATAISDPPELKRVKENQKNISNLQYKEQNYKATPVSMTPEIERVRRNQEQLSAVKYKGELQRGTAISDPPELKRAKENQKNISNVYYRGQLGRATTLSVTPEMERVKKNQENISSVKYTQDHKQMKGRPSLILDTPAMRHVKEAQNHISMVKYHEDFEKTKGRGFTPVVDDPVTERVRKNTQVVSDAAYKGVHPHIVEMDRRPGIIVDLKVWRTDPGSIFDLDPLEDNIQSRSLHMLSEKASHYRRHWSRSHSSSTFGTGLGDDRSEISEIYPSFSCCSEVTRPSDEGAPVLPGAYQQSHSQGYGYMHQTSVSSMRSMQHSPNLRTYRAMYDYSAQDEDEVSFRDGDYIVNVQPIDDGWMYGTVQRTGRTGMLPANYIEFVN
Sequence of UniProt Q96I59 (Q96I59 whole entry, looked up): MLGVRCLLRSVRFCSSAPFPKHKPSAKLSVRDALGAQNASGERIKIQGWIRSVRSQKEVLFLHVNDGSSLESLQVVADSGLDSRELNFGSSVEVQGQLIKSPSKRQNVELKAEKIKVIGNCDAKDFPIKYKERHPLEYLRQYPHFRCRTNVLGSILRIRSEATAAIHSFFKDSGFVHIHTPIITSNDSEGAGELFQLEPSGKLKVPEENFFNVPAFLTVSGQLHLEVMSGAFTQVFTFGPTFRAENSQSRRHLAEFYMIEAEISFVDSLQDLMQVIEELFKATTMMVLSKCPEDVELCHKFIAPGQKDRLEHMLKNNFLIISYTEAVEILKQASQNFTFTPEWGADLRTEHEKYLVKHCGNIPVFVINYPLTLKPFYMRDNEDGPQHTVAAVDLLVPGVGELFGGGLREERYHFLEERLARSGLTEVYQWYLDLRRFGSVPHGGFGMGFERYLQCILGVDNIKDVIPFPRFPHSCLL
Sequence of UniProt Q8TD19 (Q8TD19 whole entry, looked up): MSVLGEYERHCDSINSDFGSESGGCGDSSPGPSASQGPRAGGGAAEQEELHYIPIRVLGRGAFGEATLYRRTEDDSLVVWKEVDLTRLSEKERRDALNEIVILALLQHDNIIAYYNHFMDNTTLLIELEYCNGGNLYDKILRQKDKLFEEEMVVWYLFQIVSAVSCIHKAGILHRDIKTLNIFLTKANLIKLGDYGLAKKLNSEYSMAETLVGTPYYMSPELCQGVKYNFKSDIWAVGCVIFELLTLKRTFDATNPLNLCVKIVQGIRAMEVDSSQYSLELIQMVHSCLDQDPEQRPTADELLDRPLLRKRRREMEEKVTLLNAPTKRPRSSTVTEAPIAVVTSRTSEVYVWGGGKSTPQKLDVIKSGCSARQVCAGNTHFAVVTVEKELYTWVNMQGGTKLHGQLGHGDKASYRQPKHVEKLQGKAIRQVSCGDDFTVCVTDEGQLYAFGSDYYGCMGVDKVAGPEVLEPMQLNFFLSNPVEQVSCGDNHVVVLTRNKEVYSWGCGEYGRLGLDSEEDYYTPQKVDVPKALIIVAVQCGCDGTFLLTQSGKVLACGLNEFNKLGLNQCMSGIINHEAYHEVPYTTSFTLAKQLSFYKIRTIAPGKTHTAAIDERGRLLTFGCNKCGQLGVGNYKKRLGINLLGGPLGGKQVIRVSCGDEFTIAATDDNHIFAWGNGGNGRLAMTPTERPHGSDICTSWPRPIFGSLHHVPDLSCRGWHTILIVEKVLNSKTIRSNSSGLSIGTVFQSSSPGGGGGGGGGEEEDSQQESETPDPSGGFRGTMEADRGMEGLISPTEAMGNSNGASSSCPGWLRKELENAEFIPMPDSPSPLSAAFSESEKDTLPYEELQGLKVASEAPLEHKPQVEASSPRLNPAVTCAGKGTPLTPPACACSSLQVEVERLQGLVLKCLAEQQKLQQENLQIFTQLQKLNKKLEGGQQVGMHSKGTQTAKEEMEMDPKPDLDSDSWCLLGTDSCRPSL
Sequence of UniProt Q9Y639 (Q9Y639 whole entry, looked up): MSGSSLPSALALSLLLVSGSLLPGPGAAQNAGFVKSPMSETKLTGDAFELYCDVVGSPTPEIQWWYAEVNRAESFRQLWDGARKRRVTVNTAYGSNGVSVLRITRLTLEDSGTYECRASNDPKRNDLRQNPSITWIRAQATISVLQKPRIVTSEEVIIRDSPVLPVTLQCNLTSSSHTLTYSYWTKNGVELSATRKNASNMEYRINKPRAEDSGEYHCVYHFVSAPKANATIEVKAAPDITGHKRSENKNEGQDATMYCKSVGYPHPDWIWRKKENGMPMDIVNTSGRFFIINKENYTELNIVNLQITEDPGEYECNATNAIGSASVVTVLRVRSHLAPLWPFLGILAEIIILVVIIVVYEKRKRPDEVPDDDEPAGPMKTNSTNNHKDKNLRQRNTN
Sequence of UniProt Q96IV0 (Q96IV0 whole entry, looked up): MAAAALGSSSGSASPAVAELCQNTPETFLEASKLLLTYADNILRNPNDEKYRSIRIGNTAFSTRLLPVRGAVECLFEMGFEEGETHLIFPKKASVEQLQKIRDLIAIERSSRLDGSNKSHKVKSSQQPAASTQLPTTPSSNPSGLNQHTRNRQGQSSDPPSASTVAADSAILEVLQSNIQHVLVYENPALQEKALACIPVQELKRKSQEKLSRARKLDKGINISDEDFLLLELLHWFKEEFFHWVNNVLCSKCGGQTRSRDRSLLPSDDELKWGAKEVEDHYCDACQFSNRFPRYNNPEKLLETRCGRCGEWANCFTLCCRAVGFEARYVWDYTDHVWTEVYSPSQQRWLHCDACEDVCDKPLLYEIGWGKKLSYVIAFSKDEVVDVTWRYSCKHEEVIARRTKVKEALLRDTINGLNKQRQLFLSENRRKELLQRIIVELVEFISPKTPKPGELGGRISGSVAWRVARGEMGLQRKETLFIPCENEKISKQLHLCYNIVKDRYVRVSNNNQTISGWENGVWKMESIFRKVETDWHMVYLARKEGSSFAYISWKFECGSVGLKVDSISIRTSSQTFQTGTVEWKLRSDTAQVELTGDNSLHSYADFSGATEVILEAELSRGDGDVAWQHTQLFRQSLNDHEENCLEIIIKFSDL
Sequence of UniProt O15294 (O15294 whole entry, looked up): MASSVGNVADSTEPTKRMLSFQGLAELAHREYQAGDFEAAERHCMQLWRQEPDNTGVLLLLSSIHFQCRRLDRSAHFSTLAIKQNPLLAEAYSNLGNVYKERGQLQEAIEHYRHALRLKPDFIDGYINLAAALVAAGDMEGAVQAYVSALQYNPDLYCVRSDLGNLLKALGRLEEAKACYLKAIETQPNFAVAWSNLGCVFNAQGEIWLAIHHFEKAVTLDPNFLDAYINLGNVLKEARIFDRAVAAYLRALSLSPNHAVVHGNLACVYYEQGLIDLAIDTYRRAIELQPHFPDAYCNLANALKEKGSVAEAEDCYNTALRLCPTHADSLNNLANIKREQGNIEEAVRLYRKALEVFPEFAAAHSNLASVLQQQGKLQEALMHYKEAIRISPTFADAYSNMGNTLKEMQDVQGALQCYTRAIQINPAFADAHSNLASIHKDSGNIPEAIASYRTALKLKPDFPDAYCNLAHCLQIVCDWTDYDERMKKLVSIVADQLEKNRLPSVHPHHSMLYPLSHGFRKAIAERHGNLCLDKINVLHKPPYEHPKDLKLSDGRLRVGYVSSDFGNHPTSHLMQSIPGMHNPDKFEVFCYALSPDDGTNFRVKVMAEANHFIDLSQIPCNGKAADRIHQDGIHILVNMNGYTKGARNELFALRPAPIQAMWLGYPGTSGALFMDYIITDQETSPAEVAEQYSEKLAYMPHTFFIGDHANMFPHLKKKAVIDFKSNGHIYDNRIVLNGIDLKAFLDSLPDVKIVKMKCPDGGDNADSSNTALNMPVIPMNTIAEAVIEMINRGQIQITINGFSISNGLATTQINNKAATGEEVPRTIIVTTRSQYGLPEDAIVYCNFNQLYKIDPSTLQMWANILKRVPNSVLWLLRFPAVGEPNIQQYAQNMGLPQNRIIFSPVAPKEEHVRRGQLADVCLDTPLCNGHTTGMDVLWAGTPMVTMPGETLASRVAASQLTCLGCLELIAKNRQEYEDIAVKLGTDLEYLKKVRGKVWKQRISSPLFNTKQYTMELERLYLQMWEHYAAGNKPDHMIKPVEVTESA
Sequence of UniProt Q9BRA0 (Q9BRA0 whole entry, looked up): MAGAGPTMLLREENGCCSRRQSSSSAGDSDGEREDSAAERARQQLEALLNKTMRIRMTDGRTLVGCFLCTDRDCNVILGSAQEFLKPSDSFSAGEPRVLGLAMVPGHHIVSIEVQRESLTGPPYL
Sequence of UniProt Q96IY1 (Q96IY1 whole entry, looked up): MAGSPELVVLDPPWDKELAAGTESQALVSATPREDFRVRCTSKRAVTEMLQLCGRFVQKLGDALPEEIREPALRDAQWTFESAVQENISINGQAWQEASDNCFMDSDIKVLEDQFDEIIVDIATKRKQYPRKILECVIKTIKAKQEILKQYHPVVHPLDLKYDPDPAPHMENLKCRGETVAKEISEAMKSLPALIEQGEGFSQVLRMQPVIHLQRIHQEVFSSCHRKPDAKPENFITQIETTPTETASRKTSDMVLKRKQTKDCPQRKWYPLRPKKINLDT

Target	log2 fold change
MRPL53 (UniProt Q96EL3)	0.069
NEBL isoform 2 (UniProt O76041)	0.02
PAIP2 (UniProt Q9BPZ3)	0.039
NEK9 (UniProt Q8TD19)	0.004
PARG (UniProt Q86W56)	-0.027
NGLY1 (UniProt Q96IV0)	-0.102
NOSIP (UniProt Q9Y314)	0.017
NEXN (UniProt Q0ZGT2)	-0.132
NEBL (UniProt O76041)	0.039
MTHFD1L (UniProt B7ZM99)	-0.111
PANK1 (UniProt Q8TE04)	-0.231
NUDT5 (UniProt Q9UKK9)	0.043
NSL1 (UniProt Q96IY1)	0.005
MYO1D (UniProt O94832)	0.006
NCK1 (UniProt P16333)	0.068
OGT (UniProt O15294)	-0.003
NCOR1 (UniProt O75376)	0.043
NDUFAF5 (UniProt Q5TEU4)	0.127

Target	log2 fold change
MSI2 (UniProt Q96DH6)	0.016
NAA38 isoform 2 (UniProt Q9BRA0)	-0.012
OSBPL3 isoform 2 (UniProt Q9H4L5)	-0.053
OLA1 (UniProt Q9NTK5)	-0.047
MRPS12 (UniProt O15235)	0.045
NFIC (UniProt P08651)	0.101
NPTN (UniProt Q9Y639)	0.032
OTC (UniProt P00480)	-0.246
NDC1 (UniProt Q9BTX1)	0.081
NNT (UniProt Q13423)	0.022
NUP160 (UniProt Q12769)	-0.106
NFATC1 (UniProt O95644)	0.001
MTMR6 (UniProt Q9Y217)	0.006
NARS2 (UniProt Q96I59)	-0.025
NSA2 (UniProt O95478)	0.067
PAN2 isoform 2 (UniProt Q504Q3)	0.041
NIPBL (UniProt Q6KC79)	-0.081
